Compound activity from PubChem.
Calb FLC: C. albicans growth inhibition with fluconazole, primary screen, CaCi-2 strain, Alamar Blue fluorescence | C. albicans CaCi-2 (fluconazole-resistant clinical isolate) + fluconazole, 48 h | growth inhibition, % (no concentration beside the values) | 0.57% of 300,000 active;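 active means growth inhibition above about 58% in most replicates, limit read from the data, passing the limit was not always enough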;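 further: all wells also contain fluconazole at 8 µg/ml as a sub-toxic cotreatment; 0% = median of DMSO wells and 100% = median of geldanamycin control wells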
PP5 inh: PP5 phosphatase inhibitors, primary screen, biochemical, fluorescence. purified PP5c, OMFP substrate fluorescence. inhibition, % at 6.7 µM. 0.18% of 320,000 active;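 active means inhibition above the campaign's mean inhibition across all tested compounds plus 3 SD, cut at about 9.5% in these data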;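 further: 0% = DMSO only and 100% = 100 µM cantharidin control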
Target sequence (P53041 whole entry, looked up): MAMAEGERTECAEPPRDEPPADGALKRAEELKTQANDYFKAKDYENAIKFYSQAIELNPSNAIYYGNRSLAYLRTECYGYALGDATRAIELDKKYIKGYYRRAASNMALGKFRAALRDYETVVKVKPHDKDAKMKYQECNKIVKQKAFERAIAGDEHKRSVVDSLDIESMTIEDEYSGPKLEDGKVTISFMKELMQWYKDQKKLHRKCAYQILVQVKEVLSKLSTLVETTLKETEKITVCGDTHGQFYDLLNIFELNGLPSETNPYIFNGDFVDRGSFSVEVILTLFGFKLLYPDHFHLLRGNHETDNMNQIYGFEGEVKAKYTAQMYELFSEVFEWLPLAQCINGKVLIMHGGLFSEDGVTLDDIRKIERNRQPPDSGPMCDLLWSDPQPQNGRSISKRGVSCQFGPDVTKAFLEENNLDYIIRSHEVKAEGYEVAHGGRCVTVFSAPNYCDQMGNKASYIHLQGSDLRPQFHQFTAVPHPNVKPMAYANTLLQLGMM
Mdm2 MdmX PPI: inhibitors of human Mdm2-MdmX association, primary screen, cell-based, luminescence, split luciferase, SaOS-2, uHTS; Protein Mdm4 (Homo sapiens) + E3 ubiquitin-protein ligase Mdm2 (Homo sapiens), …; SaOS-2 split-luciferase Mdm2/MdmX complementation; inhibition, % at 8 µM; 3% of 330,000 active; AID 485346, 2010;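 active means inhibition of at least 50% at 8 µM in the primary screen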
Beta cell apopt: inhibitors of cytokine-induced beta cell apoptosis, primary screen, luminescence. INS-1E cytokine-induced death, ATP luminescence, 48 h; percent of positive-control rescue, neutral wells zero. protection from apoptosis, % (concentration not given with the values). 0.8% of 300,000 active;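 active means Every replicate reaches about 75%, or at least half do and their mean reaches it too, limit read from the data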;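 further: 0% = cytokine-treated negative control wells and 100% = positive control rescue; higher means more ATP so stronger rescue from cytokine killing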
PP1 inh: PP1-alpha phosphatase inhibitors, primary screen, counter-screen for PP5 inhibitor project, biochemical, fluorescence, OMFP substrate, single point. AID 2235, 2010. purified PP1alpha. Serine/threonine-protein phosphatase PP1-alpha catalytic subunit (Homo sapiens), P62136. inhibition, % at 6.7 µM. 0.9% of 320,000 active;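 active means inhibition above the mean inhibition of all tested compounds plus 3 SD, computed separately for each screening campaign, cut at about 15% in these data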
CSC inhib: cancer stem cell viability inhibitors, primary screen, luminescence | cancer stem cell-like cells viability | inhibition, % at 7.5 µM | 1.1% of 300,000 active | AID 2717, 2010; in the data active means inhibition above about 75%; tested in HMLE shEcad cells
Active calls of the source: *; ? = inconclusive; . = no result shown. Only some compounds are listed: those with a hit (about 4.9% of all), similar ones and a draw of the others.

SMILES | Calb FLC | PP5 inh | Mdm2 MdmX PPI | Beta cell apopt | PP1 inh | CSC inhib
N/C(=N\OC(=O)c1cccc(Br)c1)c1ccc([N+](=O)[O-])cc1 | 5 | 2 | -16 | -6 | -4 | -15
COc1ccc(CN2C(=O)CSCC2=O)cc1OC | 0 | -2 | -13 | -7 | 1 | -1
O=C(NC1=C(Nc2ccc(Cl)cc2)C(=O)c2ccccc2C1=O)c1ccccc1 | 3 | 0 | 22 | 117* | 2 | 42
COc1ccc(-n2cnc3cc(NS(=O)(=O)c4ccc(C)cc4)ccc32)cc1 | . | 12* | 14 | 0 | 0 | 3
CCOC(=O)c1ccc(NC(=O)NCc2cccnc2)cc1 | 6 | 1 | -20 | 101* | -2 | -3
COc1ccc2oc(C(=O)OC/C(O)=C(\C#N)c3nc4ccccc4[nH]3)c(C)c2c1 | -6 | 0 | 43 | 6 | -2 | .
CC(NC(=O)c1cccs1)C(S)c1ccccc1 (configuration not stated) | 1 | 2 | . | 4 | 4 | 4
Cc1ccc(C)c(OCCCCN2CCNCC2)c1C | -17 | 3 | -23 | 2 | 5 | 129*
Cc1ccc(C(=O)Nc2ncc(Cc3ccccc3)s2)o1 | -1 | 2 | -104 | . | 9 | 97*
N/C(Cc1ccc([N+](=O)[O-])cc1)=N\OC(=O)c1ccc([N+](=O)[O-])cc1 | -3 | 0 | 16 | 3 | -1 | 3
CCC(=O)NC(c1ccco1)c1cc(Cl)c2cccnc2c1O (configuration not stated) | 90* | 2 | 38 | 24 | 5 | -10
Cc1cccc(NC2=C(NC(=O)c3ccccc3)C(=O)c3ccccc3C2=O)c1 | -20 | 1 | 9 | 78* | -1 | 16
CCOCCn1c2ccccc2c2nc3ccccc3nc21 | 8 | -1 | 27 | -4 | 3 | 5
CCOC(=O)[C@H]1[C@H]2COc3ccc(Cl)cc3[C@H]2N2C(=O)CNC(=O)[C@@]12C | . | . | -19 | -5 | . | 0
COCCNc1nc(N)c([N+](=O)[O-])c(NC2CCCCC2)n1 | 17 | -1 | 0 | -5 | 7 | -9
CCc1nnc(NC(=O)C(c2ccccc2)c2ccccc2)s1 | -19 | 4 | 13 | . | 2 | -8
Cc1[nH]c2ccccc2c1C(=O)CSc1n[nH]c(N)n1 | -15 | 0 | -28 | 3 | -5 | -3
CN1CCN(c2ccccc2NC(=O)c2cccc([N+](=O)[O-])c2)CC1 | -10 | 1 | 2 | 0 | 10 | .
COc1ccc(S(=O)(=O)CC2(O)CCN(C(=O)CC(C)C)CC2)cc1 | -2 | -2 | -10 | -4 | -6 | -9
CN1CCc2c(sc3nc(SCC(N)=O)n(-c4ccc(Cl)cc4)c(=O)c23)C1 | 101* | 1 | 24 | . | 5 | .
CC(C)(C)OC(=O)N1CCC(c2c(C(=O)N3CCN(C(=O)c4ccco4)CC3)cnn2-c2ccc(F)cc2F)CC1 | 3 | 2 | 10 | -4 | 1 | -8
CCCCn1c(NS(=O)(=O)c2ccc(C)cc2)c(S(=O)(=O)c2ccccc2)c2nc3ccccc3nc21 | 35 | 8 | . | 3 | 0 | 108*
Cc1cc(C)nc(NC(=NCCc2c[nH]c3ccccc23)NC(=O)Nc2ccc(Cl)cc2)n1 | 3 | 3 | 39 | 20 | 2 | 97*
O=C1c2ccccc2S(=O)(=O)N1CCOc1ccc(F)cc1 | -24 | 1 | 16 | -2 | 1 | -3
O=C(NC1CCN(S(=O)(=O)c2cccc(F)c2)CC1)c1cccc(F)c1 | -14 | . | -1 | -4 | . | -2
SMILES | Calb FLC | PP5 inh | Mdm2 MdmX PPI | Beta cell apopt | PP1 inh | CSC inhib
CCn1c(SCC(=O)Nc2ccc(N(C)C)cc2)nnc1-c1ccco1 | -3 | 1 | 25 | -2 | 0 | -9
CN(C)S(=O)(=O)c1cccc(-c2nn(-c3ccccc3)cc2/C=C(\C#N)c2nc3ccccc3[nH]2)c1 | -7 | 2 | 14 | 2 | -2 | -10
Brc1ccccc1CN1CCN(Cc2c[nH]c3ccccc23)CC1 | 50 | 3 | 48 | 130* | 0 | 4
CC(=O)Nc1cccc(NC(=O)CSc2ccc(-c3ccccn3)nn2)c1 | 27 | -1 | 21 | 1 | -12 | 0
COc1ccc(-n2c(C)cc(-c3cn4cccc(C)c4n3)c2C)cc1 | -22 | 1 | -18 | 1 | 15* | 13
Cn1c2c(c(=O)n(C)c1=O)C(c1ccc(C(F)(F)F)cc1)CC(=O)N2 (configuration not stated) | -8 | -6 | -14 | 6 | -2 | 3
O=C(CN(c1ccc(Cl)cc1)S(=O)(=O)c1ccc(Cl)c([N+](=O)[O-])c1)NCCc1ccc(F)cc1 | -6 | 0 | 9 | 3 | -2 | 82*
COC(=O)c1c(NC(=O)CSc2ncn[nH]2)sc(C)c1C | 12 | 0 | -3 | -7 | -5 | -6
COCC1CCCCN1C(=O)c1cc(COc2ccc3ncccc3c2)on1 (configuration not stated) | 17 | 1 | 23 | 86* | -8 | 3
O=C(N/N=C/c1ccccc1Br)c1cccc(S(=O)(=O)N2CCOCC2)c1 | . | 0 | 15 | -7 | 11 | .
COc1ccc(-c2c(-c3cc(OC)cc(OC)c3)n(C)c3ccc(-c4ccc(OC)nc4)cc23)cc1 | . | -1 | 39 | 5 | 2 | 21
c1cnc(N2CCN(Cc3c[nH]c4ccccc34)CC2)nc1 | 16 | -1 | 4 | 106* | 4 | -22
COc1ccc(-n2c(-c3ccccc3)nnc2-c2ccc(Cl)cc2)cc1 | 2 | -2 | 26 | 6 | -1 | .
O=S(=O)(c1ccc2c(c1)OCCO2)N1CCN(c2ncnc3sccc23)CC1 | ? | -1 | 24 | 81* | -1 | 23
S=C(Nc1ccccc1Cl)NC1CCN(Cc2ccccc2)CC1 | -29 | 1 | 12 | 7 | -2 | .
COc1cc(NC(=O)Nc2cccc(Cl)c2)c(OC)cc1NC(=O)CN1CCCCC1 | . | 9 | 39 | 8 | 8 | 115*
Cc1ccc2oc(=O)c3cc(C(=O)NCCCN4CCN(C)CC4)sc3c2c1 | 1 | -1 | 30 | 6 | -4 | 10
COC(=O)c1ccc2c(c1)N(Cc1nc(-c3ccc(Cl)cc3)oc1C)C(=O)C1CCCN21 (configuration not stated) | 3 | 2 | 6 | -1 | 16* | 10
Cc1cc(Cl)ccc1NNC(=O)c1c(C)noc1C | 82* | 1 | 12 | -8 | 1 | ?
Cc1ccc(C2=NN=C(NC(=O)CSc3nc(C)cc(C)n3)SC2)cc1 | 9 | 0 | 9 | 51 | 10 | 6
COc1cc(/C=C2\C(=O)ON=C2c2ccc(Cl)cc2)ccc1O | 1 | 4 | 35 | -36 | -2 | 87*
Cc1ccc2c(c1)S/C(=C/c1ccc[n+](CCO)c1)N2C | ? | 0 | 36 | 99* | -1 | -21
